The subject of one experiment is SKOV3. Nature of the experiment: Primary qHTS to identify gynecologic anti-cancer compounds using libraries of approved drugs and bioactive compounds (AID 1345084). Further: nearly all actives have a fitted effect of over 55% in size. The following applies: Gynecologic cancer cell panel viability, ATPlite luminescence, 48 h; series mostly up to 57.5 µM. In short, it runs like this: (§1)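 Cells, 1,000 per well, plated 16 h, then exposed 48 h at 37 C to compounds. Viability by ATPlite luminescence after 15 min at room temperature.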

The test system of a further experiment is Tov-21-G. The experiment is described as above. The following applies: Gynecologic cancer cell panel viability, ATPlite luminescence, 48 h; series mostly up to 57.5 µM. In a few lines:
as §1

The next experiment relates to Tov112D. Described as above. To be noted: Gynecologic cancer cell panel viability, ATPlite luminescence, 48 h; series mostly up to 57.5 µM. In a few lines: as §1
Experiment [1] can be described thus: Drug repurposing screens with cells derived from glioblastoma tumor samples (AID 1345199). Further: nearly all actives have a fitted effect of over 40% in size. Further: potency means the concentration at half of the fitted maximal effect. The following applies: GBM patient neurospheres viability, ATP luminescence, 48 h. In a few lines:
(§2)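 Four patient lines of CD133+ GBM neurospheres were screened at several concentrations; hits were retested in those lines plus three slower-growing GBM lines, using 48-hour treatment and ATP-based viability.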

For another experiment, the system named is astro. Described as above. The following applies: viability, ATP luminescence, 48 h; series mostly up to 45.9 µM. In short, it runs like this:
as §2

The mark [2] stands for this setting: at 45.9 µM (top of the series), tumour line B.
The mark [3] stands for this setting: at 45.9 µM (top of the series), tumour line D.
The mark [4] stands for this setting: at 46 µM (top of the series), tumour line A.
Where [5] appears, read: at 46.1 µM (top of the series), tumour line C.
The mark [6] stands for this setting: at 20 µM (top of the series), tumour line C.
Setting [7] is: at 21.2 µM (top of the series), tumour line B.
[8] abbreviates: at 21.2 µM (top of the series), tumour line D.
The mark [9] stands for this setting: at 21.3 µM (top of the series), tumour line A.

Molecules are shown by their SMILES. Inconclusive results are not listed. Unmarked numbers belong to inactive results. The source made the active and inactive calls. The call rests on the fitted dose curve; in most records, active means well fitted curve in the direction sought with a large enough effect; inconclusive means small, poorly fitted or top-dose-only effect, or another doubt; inactive means no such curve, though single readings can be large; an effect the other way counts as inactive or inconclusive.

This note sets out measurements from PubChem BioAssay (NCATS).
On the % scale 0 is the no-effect control and ±100 the full control effect.

On to `Cc1cc(C)c(NC(=O)CN(CC(=O)O)CC(=O)O)c(C)c1Br`, for which the outcome in the experiment on SKOV3, in the experiment with Tov-21-G and in the experiment on Tov112D was inactive. Moreover, the activity, negative = cell killing is -5.55% in experiment [1] (setting [2]), -2.68% in experiment [1] (setting [3]), -17.3% in experiment [1] (setting [4]) and -18.8% in experiment [1] (setting [5]).

Take `O=C(O)Cc1cn(-c2ccccc2)nc1-c1ccc(Cl)cc1`: the compound was called inactive with SKOV3, with Tov-21-G and in the experiment on Tov112D. In addition, the activity, negative = cell killing in experiment [1] (setting [2]) is -17.9%; in experiment [1] (setting [3]), -13.4%; in experiment [1] (setting [5]), -18.4%.

As for `CCCCCCCCCCCCCCCCC(C(=O)O)C(O)(CC(=O)O)C(=O)O` (centres undefined), the compound was called inactive in the experiment with SKOV3, in the experiment on Tov-21-G and with Tov112D. Moreover, the activity, negative = cell killing is -24.2% in experiment [1] (setting [2]), -4.12% in experiment [1] (setting [3]), -28.6% in experiment [1] (setting [4]) and -24.9% in experiment [1] (setting [5]).

As to `CC(C)c1cc2c(cc1S(=O)(=O)O)[C@@]1(C)CCC[C@@](C)(C(=O)O)[C@@H]1CC2`, the compound was called inactive in the experiment with SKOV3, in the experiment with Tov-21-G and with Tov112D. Moreover, the activity, negative = cell killing is -17.5% in experiment [1] (setting [2]), -7.28% in experiment [1] (setting [3]), -18.1% in experiment [1] (setting [4]) and -15.9% in experiment [1] (setting [5]).

Turning to `Nc1ccc(C(=O)Oc2ccccc2)c(O)c1`, the result with SKOV3, in the experiment on Tov-21-G and in the experiment with Tov112D was inactive. Also, in experiment [1] (setting [5]), the activity, negative = cell killing is -12.2%. Also, the Potency in experiment [1] (tumour line A) is 11.2 µM (active).

As for `CC(C(=O)O)c1ccc2c(c1)Cc1cccnc1O2` (centres undefined), the result in the experiment on SKOV3, in the experiment on Tov-21-G and with Tov112D was inactive. In addition, the activity, negative = cell killing in experiment [1] (setting [2]) is 1.78%; in experiment [1] (setting [3]) it was -8.91%; in experiment [1] (setting [4]), -13.1%; in experiment [1] (setting [5]), -25.1%.

Turning to `NCc1ccc(S(N)(=O)=O)cc1`, the result in the experiment with SKOV3, in the experiment with Tov-21-G and with Tov112D was inactive. In addition, the activity, negative = cell killing in experiment [1] (setting [6]) is 8.51%; in experiment [1] (setting [7]), -1.96%; in experiment [1] (setting [8]), -7.46%.

As for `CC1(C)S[C@@H]2[C@H](NC(=O)C(C(=O)O)c3ccccc3)C(=O)N2[C@H]1C(=O)O` (some centres undefined), the call in the experiment on SKOV3, with Tov-21-G and in the experiment on Tov112D was inactive. Also, the activity, negative = cell killing was 2.69% in experiment [1] (setting [2]), -6.27% in experiment [1] (setting [3]), -8.84% in experiment [1] (setting [4]) and 7.57% in experiment [1] (setting [5]).

For the compound `NC(=O)c1ccc([N+](=O)[O-])cc1Cl`, the call in the experiment with SKOV3, in the experiment on Tov-21-G and in the experiment on Tov112D was inactive. The values for the activity, negative = cell killing in experiment [1] (setting [2]), in experiment [1] (setting [3]) and in experiment [1] (setting [5]) were -9.49%, -5.61% and -36.6%, respectively.

In the case of `CC(O)CCCCn1c(=O)c2c(ncn2C)n(C)c1=O` (centres undefined), the call with SKOV3, in the experiment with Tov-21-G and in the experiment on Tov112D was inactive. Besides, the activity, negative = cell killing in experiment [1] (setting [2]) was -11.9%; in experiment [1] (setting [3]), -16.4%; in experiment [1] (setting [4]), -31.9%; in experiment [1] (setting [5]), -1.44%.

In the case of `CN1C(C)(C)CCCC1(C)C`, the compound was called inactive in the experiment on SKOV3, with Tov-21-G and with Tov112D. The activity, negative = cell killing is -6.99% in experiment [1] (setting [2]), 3.96% in experiment [1] (setting [3]), -29.4% in experiment [1] (setting [4]) and -8.74% in experiment [1] (setting [5]).

For the compound `C[C@@H]1CCC[C@H](C)N1`, the compound was classed as inactive in the experiment with SKOV3, with Tov-21-G and with Tov112D. Further, the activity, negative = cell killing was -13.9% in experiment [1] (setting [6]), -3.64% in experiment [1] (setting [7]), -2.57% in experiment [1] (setting [8]) and -18% in experiment [1] (setting [9]).

Regarding `CCCOC(=O)c1ccc(N)cc1`, the call in the experiment on SKOV3, in the experiment on Tov-21-G and with Tov112D was inactive. Moreover, the activity, negative = cell killing in experiment [1] (setting [3]) is -16.4%. The Potency in experiment [1] (tumour line C) is 25.9 µM (active).

Regarding `C[N+](C)(C)CC[N+]1(C)Cc2c(Cl)c(Cl)c(Cl)c(Cl)c2C1`, the compound was classed as inactive with SKOV3, in the experiment on Tov-21-G and in the experiment with Tov112D. In addition, the activity, negative = cell killing is -5.4% in experiment [1] (setting [2]), -17.9% in experiment [1] (setting [3]) and -19.9% in experiment [1] (setting [5]).

Turning to `NS(=O)(=O)c1cc2c(cc1C(F)(F)F)NCNS2(=O)=O`, the compound was classed as inactive in the experiment on SKOV3, in the experiment on Tov-21-G, in the experiment with Tov112D and in the experiment with astro. The activity, negative = cell killing was -8.4% in experiment [1] (setting [6]), 8.4% in experiment [1] (setting [7]), -16.1% in experiment [1] (setting [8]) and -5.19% in experiment [1] (setting [9]).

In the case of `COc1ccc(C(=O)N2CCN(CC(=O)N3CCOCC3)CC2)cc1`, the result with SKOV3, in the experiment with Tov-21-G, in the experiment on Tov112D and in the experiment with astro was inactive. The activity, negative = cell killing in experiment [1] (setting [2]) is -0.665%; in experiment [1] (setting [3]) it was -14.5%; in experiment [1] (setting [4]), -23.3%; in experiment [1] (setting [5]) it was -11.4%.

As for `CC(=O)Oc1cccc(C)c1`, the outcome in the experiment on SKOV3, in the experiment on Tov-21-G, in the experiment on Tov112D and with astro was inactive. The activity, negative = cell killing in experiment [1] (setting [2]) is -2.63%; in experiment [1] (setting [3]), -6.87%; in experiment [1] (setting [4]) it was -17.9%; in experiment [1] (setting [5]), -0.258%.

For `Cn1c(=O)c2c(ncn2CCO)n(C)c1=O`, the compound was called inactive in the experiment on SKOV3, with Tov-21-G, in the experiment on Tov112D and in the experiment with astro. For the same compound, the activity, negative = cell killing is -5.04% in experiment [1] (setting [2]), -0.441% in experiment [1] (setting [3]), -29% in experiment [1] (setting [4]) and -21.7% in experiment [1] (setting [5]).

`CCOC(N)=O`: the compound was classed as inactive in the experiment with SKOV3, with Tov-21-G, in the experiment with Tov112D and in the experiment with astro. In addition, the activity, negative = cell killing is -14.9% in experiment [1] (setting [2]), 19.2% in experiment [1] (setting [3]), -11.2% in experiment [1] (setting [4]) and -16.1% in experiment [1] (setting [5]).

In the case of `CC(=O)OC[C@H]1O[C@@](COC(C)=O)(O[C@H]2O[C@H](COC(C)=O)[C@@H](OC(C)=O)[C@H](OC(C)=O)[C@H]2OC(C)=O)[C@@H](OC(C)=O)[C@@H]1OC(C)=O`, the compound was called inactive in the experiment on SKOV3, in the experiment with Tov-21-G, in the experiment on Tov112D and with astro. In addition, the activity, negative = cell killing in experiment [1] (setting [2]) is -8.85%; in experiment [1] (setting [3]) it was -9.16%; in experiment [1] (setting [4]) it was -28.7%; in experiment [1] (setting [5]) it was 2.01%.

As to `NC(N)=NCCN1CCCCCCC1`, the activity change, negative = cytotoxicity with SKOV3 was 6.07% [at 0.462 µM]; in the experiment with Tov-21-G, 1.66% [at 0.462 µM]; with Tov112D, 3.26% [at 0.462 µM]. The activity, negative = cell killing is -8.56% in experiment [1] (setting [6]), -5.86% in experiment [1] (setting [7]), 12.5% in experiment [1] (setting [8]) and -16.2% in experiment [1] (setting [9]). The call with astro was inactive.

`NC(N)=NS(=O)(=O)c1ccc(N)cc1`: the result with SKOV3, with Tov-21-G, in the experiment with Tov112D and in the experiment with astro was inactive. Further, the activity, negative = cell killing is 3.63% in experiment [1] (setting [6]), -6.02% in experiment [1] (setting [7]), 9.81% in experiment [1] (setting [8]) and 6.37% in experiment [1] (setting [9]).
